# BRCA1 expr up = qHTS Assay to Identify Small Molecule Activators of BRCA1 Expression; MCF7-BRCA1-FFLuc reporter, luminescence, 48 h; response scale: scaled: vehicle 0%, 10 µM genistein 100%; Potency, µM (top dose mostly 46.1 µM), inactives show top-dose activation, usual class: activators; 1.1% of 380,000 active; note: nearly all actives have a fitted effect of over 80% in size
#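 MCF7-BRCA1-FFLuc, 2000 cells/well; 2 h attach, 37 °C/5% CO2; compound 48 h; luciferase substrate 15 min; luminescence end-point. Norm. to genistein 10 microM max activation and DMSO; concentration-response curves fitted.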
# HEK293 tox = qHTS of GLP-1 Receptor Inverse Agonists: Cytotox Screen. HEK293 cAMP-luciferase reporter cells, luminescence, 24 h. Potency, µM (top dose mostly 38.3 µM), for inactives: top-dose activity change, negative = inhibition, most hits filed as inhibitors. 0.13% of 410,000 active. AID 624418, 2012;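 note: loss of luciferase light is scored as toxicity; % is set by controls: 0 for no effect and ±100 for the full control effect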
#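 Step one: seed cells (200 cells/uL, DMEM with 10% Nu serum, 1% pen-strep). Step two: 12-hour incubation at 37 deg C. Step three: pin 23 nL compound, incubate 24 hr. Step four: add luciferase reagent, read luminescence 12 min later.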
# GLP-1R agonist = qHTS of GLP-1 Receptor Agonists; HEK293 GLP-1R CRE-luciferase, luminescence, 4-6 h; cells express a hypersensitive GLP-1R form; AID 624172, 2012; Potency, µM (top dose mostly 45.6 µM), inactives show at the top dose activation, most hits filed as activators; 0.007% of 380,000 active; note: % of control where 0% means no effect
# Target sequence (P43220 whole entry, looked up): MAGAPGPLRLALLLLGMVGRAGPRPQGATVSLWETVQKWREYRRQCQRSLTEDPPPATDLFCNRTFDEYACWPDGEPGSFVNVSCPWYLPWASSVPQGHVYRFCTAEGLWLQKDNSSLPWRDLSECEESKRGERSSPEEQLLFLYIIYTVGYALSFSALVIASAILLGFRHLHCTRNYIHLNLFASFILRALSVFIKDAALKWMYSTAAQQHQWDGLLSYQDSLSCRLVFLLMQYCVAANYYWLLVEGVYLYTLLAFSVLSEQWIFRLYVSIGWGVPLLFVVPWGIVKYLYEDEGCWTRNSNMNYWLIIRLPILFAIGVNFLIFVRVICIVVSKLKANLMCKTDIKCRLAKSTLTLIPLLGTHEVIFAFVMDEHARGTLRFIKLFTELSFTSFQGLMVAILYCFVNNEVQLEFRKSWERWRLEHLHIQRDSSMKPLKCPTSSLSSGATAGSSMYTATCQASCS
# GLP-1R inv ag = qHTS of GLP-1 Receptor Inverse Agonists (Inhibition Mode); Potency, µM (top dose mostly 38.3 µM), inactives show top-dose activity change, negative = inhibition, most hits filed as inhibitors; HEK293 GLP-1R CRE-luciferase, luminescence, 24 h; GLP-1R form is constitutively active; AID 624417, 2012; 1.6% of 410,000 active; note: % is set by controls: 0 for no effect and ±100 for the full control effect; nearly all actives have a fitted effect of over 55% in size
#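 Readout was luciferase luminescence, measured 12 min after detection reagent at room temperature. Beforehand, GLP-1R reporter HEK293 cells had sat 12 h, then received compounds for 24 hr at 37 deg C.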
# Integrin act MD = qHTS for Activators of Integrin-Mediated Alleviation for Muscular Dystrophy; 0.064% of 350,000 active; Potency, µM (highest dose often 38.3 µM), for the others: at the highest dose activation, most hits filed as activators; alpha7betagal myoblasts, beta-gal FDG fluorescence, 48 h;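 note: 100% = response of the positive control SU9516; nearly all actives have a fitted effect of over 60% in size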
#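 Alpha7betagal+/- myoblasts (passage 13) were plated 16-24 hr, then exposed to compounds (1:260 dilution of DMSO stock) for 48 hours at 37C. After MPER lysis, β-galactosidase reporter activity was read as FDG fluorescence (ex 480/em 540) after 30 minutes.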
# Active calls of the source: *; ? = inconclusive; nt = not tested or not shown. The list is not random: actives were taken first. Their share in the collection is about 2.7%. Calls come from the whole dose curve; as a rule, active = well fitted curve in the direction sought with a large enough effect; inconclusive = small, poorly fitted or top-dose-only effect, or another doubt; inactive = no such curve, though single readings can be large; an effect the other way counts as inactive or inconclusive. Potency is the fitted concentration of half-maximal effect.
SMILES,BRCA1 expr up,HEK293 tox,GLP-1R agonist,GLP-1R inv ag,Integrin act MD
O=C(c1cccs1)N1CCN=C1SCc1cccnc1,-31.1%,-6.9%,4.3%,-3.5%,2.2%
COc1cc2nc(N3CCN(C)CC3)nc(NC3CCN(Cc4ccccc4)CC3)c2cc1OC,-38.9%,nt,nt,nt,nt
COc1cccc(NC(=O)N2CCC(CN3CCOCC3)CC2)c1,nt,-0.3%,nt,15.8%,nt
CN(C)CCCN(C(=O)c1ccc2c(c1)CCCC2)c1nc2cc3c(cc2s1)OCO3,-2.1%,?,9.4%,2µM*,-55.9%
CCc1ccc(-c2nc(CS(=O)CC(=O)NCCN3CCCCCC3)c(C)o2)cc1 (configuration not stated),34.4%,-26.3%,-3.8%,11.2µM*,-57.8%
CCC(=O)NCCc1sc2nc(-c3ccc(OC)cc3)nn2c1C,5.01µM*,8.1%,7.7%,17.0%,nt
CNc1ncc(C(=O)c2ccc(F)cc2)s1,?,-9.9%,17.7%,21.6%,11.1%
Cc1ccccc1C(=O)Nc1nc(-c2nnn(-c3ccc(C(C)C)cc3)c2C)ns1,5.4%,1.3%,nt,-41.8%,nt
COc1ccc(C(NC(=O)COc2ccc(C#N)cc2)c2ccc(OC)cc2)cc1,4.5%,nt,nt,nt,nt
COc1ccc(OC(=O)c2nc(SCc3ccccc3F)ncc2Cl)cc1,nt,0.1%,nt,-11.9%,nt
COC(=O)CNC(c1ccccc1)c1cc(Br)ccc1NC(=O)OCc1ccccc1 (configuration not stated),-38.4%,4.7%,-2.9%,3.98µM*,-4.0%
Cc1cc(=O)n2nc(N3CCC(C(=O)NCCCOC(C)C)CC3)sc2n1,8.2%,0.7%,nt,0.6%,nt
Cn1nnc2c(N3CCN(c4cccc(Cl)c4)CC3)ncnc21,nt,4.3%,nt,2.3%,nt
O=C(Nc1cc(Br)ccc1O)c1cc(-c2ccc3c(c2)OCO3)on1,1.41µM*,0.0%,5.0%,25.6%,11.1%
CCOc1ccc(CC(=O)NCCc2sc3nc(-c4ccc(OC)cc4)nn3c2C)cc1,nt,9.3%,nt,9.5%,nt
Cc1ccc(/C=N/Nc2ccccn2)s1,11.2µM*,?,13.3%,-1.6%,-6.8%
NC(=S)N=Nc1c(O)n(Cc2ccc(Br)cc2)c2ccccc12,-55.5%,2.51µM*,8.6%,2.51µM*,-46.3%
Cc1cnc(NC(=O)/C=C/c2ccc(Br)o2)s1,0.0%,2.7%,-4.3%,26.5%,-2.0%
Cc1cccc(NC(=O)c2ccc3c(O)c(S(=O)(=O)c4ccccc4)c(=O)[nH]c3c2)c1C,nt,17.7%,nt,8.1%,nt
O=C(NCC1CC1)NC(=O)c1ccccc1F,12.6µM*,0.9%,-1.5%,19.8%,nt
CCOC(=O)Cc1csc(NC(=S)NC(=O)c2ccc(F)cc2)n1,-46.0%,?,-14.0%,0.0%,23.6%
CO/N=C(\Cn1ncc(NC2CCCCC2)c(Br)c1=O)c1ccc(Cl)cc1,-48.4%,-15.3%,-2.4%,?,-38.7%
O=C1C2C3C=CC(O3)C2C(=O)N1Nc1ccccc1 (configuration not stated),-9.6%,-4.2%,4.0%,8.91µM*,-1.2%
COc1ccc2nc(/C=N/NC(=O)[C@@H]3CCCN3C(=O)OC(C)(C)C)ccc2c1,7.08µM*,2.4%,0.1%,105.3%,-0.1%
Cn1ccnc1SCC(=O)c1ccc2ccccc2c1,6.31µM*,7.2%,5.2%,-17.3%,0.8%
O=C(Cc1ccc(Cl)cc1)Nc1cc(Cl)ccn1,7.08µM*,-8.1%,11.7%,?,19.0%

# Bioassay records: PubChem BioAssay, National Center for Advancing Translational Sciences (NCATS)
